This excerpt belongs to a sample that is enriched for hits.
PD-1 reversal: activators reversing PD-1 mediated T-cell inhibition; primary human CD4 T cells, PD-L1 beads, CellTiter-Glo 96 h; activation, % (concentration not given with the values); 29,000 tested, under 10 active; AID 2316; call rule not given here;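 also: 0% = median vehicle wells and 100% = positive control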
STK33 kin inh: inhibitors of human STK33 kinase | Q9BYT3 | ADP-Glo luminescence, MBP substrate | inhibition, % at 12.5 µM | 27,000 compounds, 0.44% hits; in the data active = inhibition above about 20%; inconclusive = no clear call, values can overlap the other calls
Target sequence (Q9BYT3 whole entry, looked up): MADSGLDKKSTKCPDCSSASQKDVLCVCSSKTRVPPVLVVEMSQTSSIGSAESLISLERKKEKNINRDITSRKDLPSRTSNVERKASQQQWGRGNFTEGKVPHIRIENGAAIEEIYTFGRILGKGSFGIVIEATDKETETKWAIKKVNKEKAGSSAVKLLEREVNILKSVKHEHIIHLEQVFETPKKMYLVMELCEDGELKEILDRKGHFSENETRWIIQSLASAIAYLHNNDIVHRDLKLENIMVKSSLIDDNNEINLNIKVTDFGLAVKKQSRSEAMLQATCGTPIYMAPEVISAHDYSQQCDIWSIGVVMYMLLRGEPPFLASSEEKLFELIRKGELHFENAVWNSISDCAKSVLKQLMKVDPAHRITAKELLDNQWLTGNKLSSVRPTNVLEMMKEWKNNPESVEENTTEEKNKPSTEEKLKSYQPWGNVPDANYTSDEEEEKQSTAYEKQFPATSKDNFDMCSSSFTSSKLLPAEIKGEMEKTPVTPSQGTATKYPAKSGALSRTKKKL
NOMO-1 viab: STK33 inhibitor candidate reducing NOMO-1 cell viability. NOMO-1 AML viability, CellTiter-Glo luminescence, 72 h. inhibition, % (no concentration beside the values). 37,000 compounds, 7.5% hits; in the data active = inhibition above about 80%; inconclusive = no clear call, values can overlap the other calls
* marks the source's active call; other numbers are inactive results; ? = inconclusive; . = not tested or not shown.

SMILES	PD-1 reversal	STK33 kin inh	NOMO-1 viab
C[C@@H]1CN([C@H](C)CO)C(=O)Cc2cc(NS(=O)(=O)c3ccc(F)cc3)ccc2O[C@@H]1CN(C)Cc1ccc(Cl)c(Cl)c1	-0.1	4.5	106.2*
Cc1cc(C)nc(SCC(=O)N2c3ccccc3Sc3ccccc32)n1	-1.8	0.6	-1.1
CC(=O)Nc1cc2ccccc2oc1=O	.	0.7	41.4
Cc1cc(C)c(S(=O)(=O)N(C)CC(=O)Nc2cccc(C)c2C)c(C)c1	-2.0	-9.6	27.9
Cc1ccc(N(CC(O)Cn2c3ccccc3c3ccccc32)S(C)(=O)=O)c(C)c1 (stereo not given)	0.1	2.4	89.9*
CC(=O)c1ccccc1OC(=O)CCN1C(=O)C2C3c4ccccc4C(c4ccccc43)C2C1=O (stereo not given)	.	-1.1	15.8
C[C@@H]1CN([C@@H](C)CO)C(=O)c2cc(NC(=O)Nc3ccc(C(F)(F)F)cc3)ccc2O[C@H]1CN(C)Cc1ccc(Cl)c(Cl)c1	-3.8	3.9	115.5*
COc1ccc(CNc2nc(-c3ccc(Cl)cc3)nn2C(=O)c2ccco2)cc1	1.0	2.7	7.1
COc1ccc(Cl)cc1Nc1nc(N)nc(-c2cc3ccccc3o2)n1	.	-1.1	95.0*
CCc1ccc(-n2c(SCC(=O)Nc3cc(Cl)ccc3C)nnc2-c2ccncc2)cc1	-2.8	1.3	36.3
O=c1[nH]ncc(NCC2CCCO2)c1Cl (stereo not given)	-1.4	-3.6	18.5
C[C@@H]1CN([C@@H](C)CO)C(=O)c2cccc(NC(=O)Nc3ccc(C(F)(F)F)cc3)c2O[C@@H]1CN(C)C(=O)Nc1ccc(C(F)(F)F)cc1	-3.8	.	114.9*
CC(C)(C)c1ccc(OC(=O)CCN2C(=O)C3C4C=CC(C5CC45)C3C2=O)cc1 (stereo not given)	-3.4	-5.2	28.3
C[C@@H]1CN([C@H](C)CO)C(=O)Cc2cc(NC(=O)CCCCCC(=O)Nc3ccccc3N)ccc2O[C@H]1CN(C)Cc1ccncc1	1.9	.	-4.1
C[C@@H]1CN([C@H](C)CO)C(=O)c2cccc(NC(=O)Nc3ccc(F)cc3)c2O[C@@H]1CN(C)Cc1ccccc1	0.5	.	9.4
CCCCC1CCC(C(=O)Oc2ccc(OCC)cc2)CC1 (stereo not given)	-0.6	.	2.8
O=S(=O)(c1cc(C(F)(F)F)ccc1Cl)N1CCN(Cc2cccc(OCCO)c2)CC1	.	-2.7	.
COc1ccc(C(=O)O)cc1S(=O)(=O)NCc1ccccc1	.	0.6	.
COc1cc(-c2oc3cc(O)cc(O)c3c(=O)c2O)ccc1O	1.0	52.5*	25.9
C=CCN1C(C(=O)c2ccccc2)=C(OC(=O)c2ccccc2)c2ccccc2S1(=O)=O	-5.9	.	107.9*
CCCSc1ccc2nc(NC(=O)OC)[nH]c2c1	.	2.2	117.7*
Cc1ccc(C(C)C)c(OCc2ccc(C(=O)Nc3sc4c(c3C#N)CCCC4)o2)c1	0.2	5.3	-0.6
C[C@H]1CN([C@@H](C)CO)C(=O)Cc2cc(NC(=O)CCCCCC(=O)Nc3ccccc3N)ccc2O[C@@H]1CN(C)Cc1ccc(Cl)c(Cl)c1	0.3	.	92.1*
COC(=O)CSc1ncnc2c1sc1nc3c(cc12)COC(C)(C)C3	.	-1.5	22.9
CC(C)NC(=O)Nc1ccc2c(c1)C(=O)N([C@H](C)CO)C[C@H](C)[C@H](CN(C)Cc1ccc(-c3ccccc3)cc1)O2	-0.2	.	5.0
SMILES	PD-1 reversal	STK33 kin inh	NOMO-1 viab
CCN=C1SC(CC(=O)Nc2sc3c(c2C(=O)OCC)CCCC3)C(=O)N1CC (stereo not given)	-0.6	.	18.9
O=C(CSc1nc(-c2ccccc2)cc(C(F)(F)F)n1)Nc1ccc(F)cc1	.	0.0	33.9
Cc1cc(=O)[nH]c(SCCOc2ccc(Br)cc2Cl)n1	0.5	-0.9	-10.2
C[C@@H]1CN([C@@H](C)CO)C(=O)Cc2cc(NC(=O)C3CCCCC3)ccc2O[C@@H]1CN(C)Cc1ccc(Cl)c(Cl)c1	.	-1.9	123.3*
COc1cc2c(c(O)c1OC)C(=O)CC(c1ccc(O)cc1)O2 (stereo not given)	0.4	10.4	20.2
COc1ccc(S(=O)(=O)Nc2ccc3c(c2)CC(=O)N([C@@H](C)CO)C[C@@H](C)[C@@H](CN(C)Cc2ccc(Oc4ccccc4)cc2)O3)cc1	-0.3	2.0	?
C(=Nc1cccc2ccccc12)c1c[nH]c2ccccc12	0.8	.	71.7
CC(Oc1cccc(NC(=O)c2ccc(Br)cc2)c1)C(=O)c1ccccc1 (stereo not given)	0.7	0.4	43.0
CC(C)(C)C(=O)Nc1ccccc1C(=O)N1CCN(Cc2ccccc2)CC1	0.2	.	-31.7
CCC(C)CC(C)/C=C\C1OC2=C(C(=O)OC2(C)O)C(O)C1O (stereo not given)	-8.3	-2.7	108.1*
Cc1ccc(-n2c(C)nnc2SCC(=O)Nc2ccc(Cl)c(C(F)(F)F)c2)cc1	-1.5	-7.5	10.1
C[C@@H]1CN([C@@H](C)CO)C(=O)Cc2cc(NC(=O)Nc3ccc(C(F)(F)F)cc3)ccc2O[C@@H]1CN(C)C(=O)Nc1cccc2ccccc12	-1.5	-3.7	82.5*
CCCc1c(C)nc2ccc(Br)cc2c1SCCC(=O)O	.	-0.7	-1.8
COc1ccc(S(=O)(=O)N(C)C[C@H]2Oc3ccc(NC(=O)Nc4ccc(C(F)(F)F)cc4)cc3CC(=O)N([C@@H](C)CO)C[C@H]2C)cc1	-3.3	0.9	50.7
Cc1c(O)c(C(=O)c2nn[nH]n2)c(=O)n(-c2ccccc2)c1-c1ccccc1	4.1	1.2	18.5
COc1cc(NC(=O)COc2ccc(Cl)cc2C)c(C(=O)O)cc1OC	0.8	1.7	-16.2
O=C(CSc1nc2ccccc2c(=O)[nH]1)Nc1ccccc1Cl	-0.8	1.7	18.6
COC(=O)c1ccccc1NC(=O)CSc1nnc(-c2ccccc2O)n1-c1ccccc1	0.3	6.3	35.6
C[C@H]1CN([C@@H](C)CO)C(=O)Cc2cc(NC(=O)Nc3ccc(C(F)(F)F)cc3)ccc2O[C@H]1CN(C)S(=O)(=O)c1ccc(F)cc1	-3.4	-1.1	115.0*
C[C@H]1CN([C@@H](C)CO)C(=O)c2cccc(NC(=O)c3nc4ccccc4s3)c2O[C@@H]1CN(C)C(=O)Nc1ccc(C(F)(F)F)cc1	.	.	32.9
CC(C)N1CCN(c2ccc(OC[C@H]3CO[C@](Cn4cncn4)(c4ccc(Cl)cc4Cl)O3)cc2)CC1	.	-2.4	31.0
C[C@H](CO)N1C[C@H](C)[C@H](CN(C)Cc2ccc(Cl)c(Cl)c2)Oc2ccc(NS(=O)(=O)c3ccccc3)cc2CC1=O	-1.0	8.6	68.2
N=c1oc2ccc3ccccc3c2cc1C(=O)Nc1ccccc1	-0.3	.	114.6*
Cc1ccc(S(=O)(=O)N(C)C[C@H]2OCCCC[C@@H](C)Oc3ccc(NS(=O)(=O)c4ccccc4)cc3C(=O)N([C@H](C)CO)C[C@@H]2C)cc1	-6.0	5.4	36.2
O=C(COc1ccccc1[N+](=O)[O-])Nc1cccc(Cl)c1N1CCOCC1	-0.1	3.9	82.5*
SMILES	PD-1 reversal	STK33 kin inh	NOMO-1 viab
O=C(CSc1nc2ccc([N+](=O)[O-])cc2[nH]1)Nc1ccc(F)cc1	.	-0.7	.
C[C@H]1CN([C@@H](C)CO)C(=O)c2cccc(NC(=O)Nc3ccc4c(c3)OCO4)c2O[C@@H]1CN(C)Cc1ccc(C(=O)Nc2ccccc2N)cc1	-4.0	.	127.4*
CC(C)=CCCC1(C)C=Cc2c(c(C)cc3c2[nH]c2cc(O)ccc23)O1 (stereo not given)	-3.2	-5.8	107.9*
COc1ccc(S(=O)(=O)Nc2ccc3c(c2)CC(=O)N([C@H](C)CO)C[C@H](C)[C@H](CN(C)Cc2ccc(Oc4ccccc4)cc2)O3)cc1	.	.	105.6*
CC(C)(C)C1CCc2c(sc(NC(=O)COc3ccccc3Cl)c2C(N)=O)C1 (stereo not given)	-4.5	-0.5	104.3*
Cc1c(C)n(Cc2ccc(Br)cc2)c(=O)n(Cc2ccc(Br)cc2)c1=O	1.1	.	31.6
